# Measurements as given in PubChem BioAssay (Tox21).
# “And” between values parts separate entries of the source, which are not always exact repeats. Equal entries are not always repeated. Results filed as inconclusive are left out. Entries that show only a call come without a potency. The source made the active and inactive calls. Calls come from the whole dose curve; as a rule, active = well fitted curve in the direction sought with a large enough effect in the repeat runs; inconclusive = weak or mixed curves; inactive = no such curve, though single readings can be large; an effect the other way counts as inactive or inconclusive.
# Assays:
# [1] = A CellTox Green Cytotoxicity Assay to monitor cytotoxicity in HEK293 cells - 32 hour (AID 1224881); note: nearly all actives have a fitted effect of over 40% in size; note: potency is the fitted concentration of half-maximal effect
# Procedure, shortened: (§1)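 HEK293 cells premixed with CellTox Green dye were seeded at 600 cells/well and left 5 h at 37 C/5% CO2 before pin transfer of 23 nL compound in DMSO. Fluorescence from dye bound to dead-cell DNA was read during 40 h treatment.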
# [2] = A CellTox Green Cytotoxicity Assay to monitor cytotoxicity in HepG2 cells - 0 hour (AID 1224882); note: nearly all actives have a fitted effect of over 35% in size
# Procedure, shortened: (§2)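 HepG2 cells were seeded together with the CellTox Green dye at 600 cells/well, left 5 h at 37 C/5% CO2, then given compounds in DMSO. Fluorescence from dye bound to dead-cell DNA was read repeatedly over 40 h of treatment at 37 C.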
# [3] = A CellTox Green Cytotoxicity Assay to monitor cytotoxicity in HepG2 cells - 32 hour (AID 1224883); note: nearly all actives have a fitted effect of over 50% in size; note: potency is the fitted concentration of half-maximal effect
# Procedure, shortened: as §2
# [4] = A CellTox Green Cytotoxicity Assay to monitor cytotoxicity in HEK293 cells - 8 hour (AID 1224884); note: nearly all actives have a fitted effect of over 35% in size; note: potency is the fitted concentration of half-maximal effect
# Procedure, shortened: as §1
# [5] = qHTS RealTime-Glo MT Cell Viability Assay in HepG2 cells - 16 hour (AID 1224885); note: nearly all actives have a fitted effect of over 50% in size; note: potency is the fitted concentration of half-maximal effect
# Procedure, shortened: (§3)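 HepG2 cells were seeded at 600 cells/well together with NanoLuc luciferase and a cell-permeant prosubstrate, preincubated 5 h at 37 C/5% CO2, then pin-dosed with compounds in DMSO. Nonlytic luminescence from viable cells was read at each time point.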
# [6] = qHTS RealTime-Glo MT Cell Viability Assay in HEK293 cells - 24 hour (AID 1224886); note: nearly all actives have a fitted effect of over 50% in size; note: potency is the fitted concentration of half-maximal effect
# Procedure, shortened: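 HEK293 cells were seeded at 600 cells/well together with NanoLuc luciferase and cell-permeant prosubstrate, preincubated 5 h at 37 C/5% CO2, then given compound in DMSO by pintool. Luminescence from viable-cell prosubstrate reduction was read repeatedly over 40 h.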
# [7] = qHTS RealTime-Glo MT Cell Viability Assay in HEK293 cells - 8 hour (AID 1224887); note: nearly all actives have a fitted effect of over 50% in size; note: potency is the fitted concentration of half-maximal effect
# Procedure, shortened: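 HEK293 cells mixed with RealTime-Glo reagents (NanoLuc plus cell-permeant prosubstrate) at 600 cells/well, preincubated 5 h at 37 C/5% CO2, then given 23 nL compound in DMSO. Nonlytic luminescence from viable cells was read at 0, 8, 16, 24, 32 and 40 h.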
# [8] = qHTS RealTime-Glo MT Cell Viability Assay in HepG2 cells - 0 hour (AID 1224889); note: nearly all actives have a fitted effect of over 50% in size
# Procedure, shortened: as §3
# [9] = A CellTox Green Cytotoxicity Assay to monitor cytotoxicity in HepG2 cells - 8 hour (AID 1224890); note: nearly all actives have a fitted effect of over 45% in size; note: potency is the fitted concentration of half-maximal effect
# Procedure, shortened: as §2
# [10] = A CellTox Green Cytotoxicity Assay to monitor cytotoxicity in HEK293 cells - 16 hour (AID 1224888); note: nearly all actives have a fitted effect of over 35% in size
# Procedure, shortened: as §1
Structure (SMILES),Potency [1],Potency [2],Potency [3],Potency [4],Potency [5],Potency [6],Potency [7],outcome [8],Potency [9],Potency [10]
CN1C(=O)CN=C(c2ccccc2)c2cc([N+](=O)[O-])ccc21,inactive,inactive,inactive,inactive,inactive,inactive,inactive,inactive,inactive,
Cc1cnc(C2=NC(C)(C(C)C)C(=O)N2)c(C(=O)O)c1 (centres undefined),inactive,inactive,inactive,inactive,inactive,inactive,inactive,inactive,inactive,inactive
CN(C)c1ccc(N=O)cc1,11 µM (active) and 19.5 µM (active),inactive,39 µM (active),inactive,55.1 µM (active) and 43.6 µM (active),15.5 µM (active) and 24.5 µM (active),15.5 µM (active) and 21.9 µM (active),,inactive,inactive
CCC(C)Cl (centres undefined),inactive,inactive,inactive,inactive,inactive,inactive,inactive,inactive,inactive,inactive
Nc1ccccc1C(=O)OCC(O)CO (centres undefined),inactive,inactive,inactive,inactive,inactive,inactive,inactive,inactive,inactive,
O=C([O-])c1ccccn1.O=C([O-])c1ccccn1.O=C([O-])c1ccccn1.[Cr+3],inactive,inactive,inactive,inactive,inactive,inactive,inactive,inactive,inactive,
CCOC(C(=O)OCCN(C)C)(c1ccccc1)c1ccccc1,inactive,inactive,inactive,inactive,inactive,inactive,inactive,inactive,inactive,inactive
CCOC(=O)C1OC1(C)c1ccccc1 (centres undefined),inactive,inactive,inactive,inactive,inactive,inactive,inactive,inactive,inactive,inactive
CCCCNC(=O)OCC#CI,54.9 µM (active),inactive,54.9 µM (active),inactive,10.9 µM (active) and 4.9 µM (active),21.8 µM (active) and 21.9 µM (active),24.5 µM (active),,inactive,inactive
O=C1NC(=O)C(=O)C(=O)N1,inactive,inactive,inactive,inactive,inactive,inactive,inactive,inactive,inactive,
C[CH2][Hg][S]c1ccccc1C(=O)O,7.76 µM (active) and 4.77 µM (active),inactive,3.09 µM (active) and 2.13 µM (active),4.77 µM (active),2.45 µM (active) and 2.13 µM (active),1.1 µM (active) and 1.34 µM (active),3.09 µM (active) and 4.25 µM (active),inactive,7.76 µM (active) and 2.39 µM (active),
C=CCSSCC=C,inactive,inactive,inactive,54.9 µM (active),inactive,inactive,inactive,inactive,inactive,inactive
Cc1cccc(C)c1NC1=NCCCS1,inactive,inactive,inactive,inactive,inactive,inactive,inactive,inactive,inactive,
C=CC(=O)NC(C)(C)CC(C)=O,inactive,inactive,inactive,inactive,inactive,inactive,inactive,inactive,inactive,
CN1CC[C@]23c4c5ccc(O)c4O[C@H]2[C@@H](O)CC[C@H]3[C@H]1C5,inactive,inactive,inactive,inactive,inactive,inactive,inactive,inactive,inactive,
CCc1cnc(C2=NC(C)(C(C)C)C(=O)N2)c(C(=O)O)c1 (centres undefined),inactive,inactive,inactive,inactive,inactive,inactive,inactive,inactive,inactive,
CCOC(=O)c1cn2nc(OP(=S)(OCC)OCC)cc2nc1C,inactive,inactive,inactive,inactive,inactive,17.4 µM (active),17.4 µM (active),,inactive,inactive
OCCSSCCO,inactive,inactive,inactive,inactive,inactive,inactive,inactive,inactive,inactive,
CCCCCCCCCCCCN(C)C,inactive,inactive,inactive,inactive,inactive,inactive,inactive,inactive,inactive,inactive
C=CC(=O)OCC,inactive,inactive,inactive,inactive,inactive,inactive,inactive,inactive,inactive,inactive
O=C(O)C(Cl)(Cl)Br,inactive,inactive,inactive,inactive,inactive,inactive,inactive,inactive,inactive,
COC(=O)Cc1ccccc1,inactive,inactive,inactive,inactive,inactive,inactive,inactive,inactive,inactive,
O=[N+]([O-])O[C@H]1CO[C@H]2[C@@H]1OC[C@H]2O[N+](=O)[O-],inactive,inactive,inactive,inactive,inactive,inactive,inactive,inactive,inactive,
